Experimental data published in PubChem BioAssay (NCI).
The panel holds about 83,000 compounds, 20% with a hit somewhere; the sample as a whole holds those more often.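 Activity criterion: percent growth below 10, measured after cells in 96-well plates were exposed to a single compound concentration for 48 hours.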 Activity calls are given as the source filed them.

Assays:
Assay in all cases: NCI-60 one-dose screen, 48 h (100 = growth as untreated, 0 = no growth, -100 = all killed)
Conditions in all cases: 10 µM unless noted
NCI-H23 lung = test system: NCI-H23 lung
NCI-H226 lung = test system: NCI-H226 lung
NCI-H322M lung = test system: NCI-H322M lung
HOP-62 NSCLC = test system: HOP-62 NSCLC
NCI-H460 lung = test system: NCI-H460 lung
HOP-92 NSCLC = test system: HOP-92 NSCLC
NCI-H522 lung = test system: NCI-H522 lung
A549/ATCC NSCLC = test system: A549/ATCC NSCLC
786-0 renal = test system: 786-0 renal
COLO 205 colon = test system: COLO 205 colon
DU-145 prostate = test system: DU-145 prostate
MALME-3M melanoma = test system: MALME-3M melanoma
MDA-MB-231 breast = test system: MDA-MB-231 breast
RXF 393 renal = test system: RXF 393 renal
SF-268 CNS = test system: SF-268 CNS
SF-295 CNS = test system: SF-295 CNS
SF-539 CNS = test system: SF-539 CNS
UACC-257 melanoma = test system: UACC-257 melanoma
M14 melanoma = test system: M14 melanoma

Structure (SMILES) | growth (NCI-H23 lung) | growth (NCI-H226 lung) | growth (NCI-H322M lung) | growth (HOP-62 NSCLC) | growth (NCI-H460 lung) | growth (HOP-92 NSCLC) | growth (NCI-H522 lung) | growth (A549/ATCC NSCLC) | growth (786-0 renal) | growth (COLO 205 colon) | growth (DU-145 prostate) | growth (MALME-3M melanoma) | growth (MDA-MB-231 breast) | growth (RXF 393 renal) | growth (SF-268 CNS) | growth (SF-295 CNS) | growth (SF-539 CNS) | growth (UACC-257 melanoma) | growth (M14 melanoma)
CCCCN1C=CCN(CCCC)C1 | 65.4% (inactive) | 82.9% (inactive) | 75% (inactive) | 84.1% (inactive) | 50.1% (inactive) | 50.2% (inactive) | 47.7% (inactive) | 66.7% (inactive) | 73.9% (inactive) | 30.4% (inactive) | 71.8% (inactive) | -22.1% (active) | 75.2% (inactive) | 113% (inactive) | 58% (inactive) | 55.6% (inactive) | 78.6% (inactive) | 10.8% (inactive) | 46% (inactive)
C[C@@H](Nc1ncnc2ccc(-c3cnc(N)nc3)cc12)c1ccc(F)cc1 | 85.9% (inactive) | 89.1% (inactive) | 37.8% (inactive) | 57.7% (inactive) | 99.2% (inactive) | 49.6% (inactive) | 66.3% (inactive) | 74% (inactive) | 68.9% (inactive) | 112% (inactive) | 47.9% (inactive) | 85.2% (inactive) | 59.6% (inactive) | 34.7% (inactive) | 64.1% (inactive) | 81.7% (inactive) | 95.3% (inactive) | 94.8% (inactive) | 82.7% (inactive)
COc1ccc(/C=C/c2nc(Nc3ccc(S(=O)(=O)NC(C)=O)cc3)c3ccccc3n2)cc1 | 85.9% (inactive) | 84% (inactive) | 38.6% (inactive) | 81.2% (inactive) | 64.7% (inactive) | 67.8% (inactive) | 76.3% (inactive) | 42% (inactive) | 83.6% (inactive) | 49.7% (inactive) | 69.5% (inactive) | 99.1% (inactive) | 72.4% (inactive) | 103% (inactive) | 85.3% (inactive) | 81.2% (inactive) | 97.3% (inactive) | 89.4% (inactive) | 45.5% (inactive)
COc1cc2c(c(OC)c1OC)-c1ccc(NNC(=S)N(Cc3cccc(C[N+](Cc4cccc(CNC56CC7CC(CC(C7)C5)C6)c4)(Cc4cccc(CNC56CC7CC(CC(C7)C5)C6)c4)Cc4cccc(CN(C(=S)NNc5ccc6c(cc5=O)[C@@H](NC(C)=O)CCc5cc(OC)c(OC)c(OC)c5-6)C56CC7CC(CC(C7)C5)C6)c4)c3)C34CC5CC(CC(C5)C3)C4)c(=O)cc1[C@@H](NC(C)=O)CC2 (stereo not given in full) | 20.7% (inactive) | -8.38% (active) | 49.6% (inactive) | 48.6% (inactive) | 2.48% (active) | -5.87% (active) | -22.8% (active) | 20.9% (inactive) | 11% (inactive) | -56.9% (active) | 21.3% (inactive) | -48.1% (active) | -26.3% (active) | 20.2% (inactive) | 18.3% (inactive) | 20.3% (inactive) | 0.867% (active) | 43.1% (inactive) | -53.4% (active)
CCCN1[C@@H]2CC[C@H]1/C(=C\c1ccc(OC)c(OC)c1)C(=O)/C2=C/c1ccc(OC)c(OC)c1 | 23.8% (inactive) | 67.3% (inactive) | 46.7% (inactive) | 68.2% (inactive) | 39.6% (inactive) | 39.8% (inactive) | 47.8% (inactive) | 49.3% (inactive) | 63.8% (inactive) | 51.4% (inactive) | 59.7% (inactive) | 83.9% (inactive) | 56.3% (inactive) | 58.3% (inactive) | 59.2% (inactive) | 30.9% (inactive) | 59.4% (inactive) | 42.1% (inactive) | 43.1% (inactive)
CC(C)(C)c1cc(C=O)cc(C(C)(C)C)c1O | 112% (inactive) | 97.8% (inactive) | 101% (inactive) | 106% (inactive) | 111% (inactive) | 79.5% (inactive) | 90.7% (inactive) | 101% (inactive) | 107% (inactive) | 100% (inactive) | 103% (inactive) | 101% (inactive) | 87.5% (inactive) | 104% (inactive) | 96.6% (inactive) | 112% (inactive) | 102% (inactive) | 102% (inactive) | 
Cc1cc(Cl)nc(N(CCNc2ccnc3cc(Cl)ccc23)Cc2ccccn2)n1 | 56.2% (inactive) | 79.5% (inactive) | 63.6% (inactive) | 72.5% (inactive) | 50.9% (inactive) | 38% (inactive) | 54.1% (inactive) | 63.3% (inactive) | 38.7% (inactive) | 57.5% (inactive) | 73% (inactive) | 100% (inactive) | 57.2% (inactive) | 59.1% (inactive) | 83.4% (inactive) | 80.4% (inactive) | 6.88% (active) | 68.1% (inactive) | 62.5% (inactive)
Cc1nc2sccn2c1-c1cn2ccsc2n1 | 60.2% (inactive) | 84.3% (inactive) | 82.7% (inactive) | 90.7% (inactive) | 65.9% (inactive) | 69.6% (inactive) | 89.2% (inactive) | 98.9% (inactive) | 95.8% (inactive) | 87.2% (inactive) | 76.3% (inactive) | 77.7% (inactive) | 81.3% (inactive) | 77.5% (inactive) | 102% (inactive) | 89.9% (inactive) | 90.5% (inactive) | 91% (inactive) | 93.7% (inactive)
COc1ccc(-c2nc([C@@H](C)Sc3nc(N)cc(N)n3)c(C)s2)cc1OCCN1CCOCC1 | 103% (inactive) | 95.7% (inactive) | 109% (inactive) | 94.5% (inactive) | 110% (inactive) | 95.3% (inactive) | 87% (inactive) | 96.2% (inactive) | 104% (inactive) | 116% (inactive) | 111% (inactive) | 102% (inactive) | 66.6% (inactive) | 96% (inactive) | 102% (inactive) | 97.6% (inactive) | 111% (inactive) | 100% (inactive) | 114% (inactive)
Nc1c(S(=O)(=O)O)cc2c3c(cccc13)C(=O)OC2=O | 94.9% (inactive) | 105% (inactive) | 107% (inactive) | 93.9% (inactive) | 105% (inactive) | 90.7% (inactive) | 104% (inactive) | 116% (inactive) | 102% (inactive) | 111% (inactive) | 140% (inactive) | 112% (inactive) | 103% (inactive) | 131% (inactive) | 109% (inactive) | 117% (inactive) | 100% (inactive) | 78.8% (inactive) | 102% (inactive)
Cc1ccc(-c2nc3ccccn3c2/C=C2/C(=O)Nc3cc(Cl)ccc32)cc1 | 72.4% (inactive) | 94.5% (inactive) | 98% (inactive) | 83.7% (inactive) | 82.3% (inactive) | 110% (inactive) | 68.7% (inactive) | 90.6% (inactive) | 92.7% (inactive) | 84% (inactive) | 65.5% (inactive) | 76.1% (inactive) | 76% (inactive) | 77.8% (inactive) | 63.3% (inactive) | 64.5% (inactive) | 79.7% (inactive) | 91.1% (inactive) | 80.4% (inactive)
Cc1ccc(-n2nc3c(c(C#N)c2=O)CC(c2ccccc2[N+](=O)[O-])C([N+](=O)[O-])=C3O)cc1 (stereo not given) | 93.2% (inactive) | 92.1% (inactive) | 88% (inactive) | 84.6% (inactive) | 95.4% (inactive) | 88.5% (inactive) | 89.4% (inactive) | 90.1% (inactive) | 82.7% (inactive) | 101% (inactive) | 79.8% (inactive) | 79.5% (inactive) | 70.7% (inactive) | 81.9% (inactive) | 85.7% (inactive) | 105% (inactive) | 96.9% (inactive) | 93.8% (inactive) | 92.1% (inactive)
COc1ccc(-c2cnc3c(-c4cccc5ncccc45)cnn3c2)cc1 | 50% (inactive) | 0.736% (active) | 42.7% (inactive) | 4.66% (active) | 33.9% (inactive) | 24.9% (inactive) | 32.8% (inactive) | 27.2% (inactive) | 18.3% (inactive) | 88.5% (inactive) | 58.1% (inactive) | 15% (inactive) | -1.88% (active) | 26.7% (inactive) | 19% (inactive) | 32.2% (inactive) | 30.8% (inactive) | 51.3% (inactive) | 
